# Measured values reported in PubChem BioAssay AID777 (Sanford-Burnham Center for Chemical Genomics, 2007).
# In all, about 96,000 compounds went through this assay and about 19,000 (20%) were called active. Only a sample is shown. Unmarked numbers belong to inactive results.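 The calls were made as follows: active = blocking of liver enzyme CYP2C9 beyond about 50% at 5 µM (limit read from the data); inactive = the rest.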
# Target: Cytochrome P450 2C9 (Homo sapiens) (UniProt P11712)
# Test: blockers of cytochrome P450 2C9 activity – biochemical, luminescence, ADME assay, primary screen (AID 777)
# Settings: CYP2C9 Supersomes, luciferin-H conversion, at 5 µM, active compounds read high
# Chain of Cytochrome P450 2C9 (Homo sapiens) (P11712 whole entry, looked up): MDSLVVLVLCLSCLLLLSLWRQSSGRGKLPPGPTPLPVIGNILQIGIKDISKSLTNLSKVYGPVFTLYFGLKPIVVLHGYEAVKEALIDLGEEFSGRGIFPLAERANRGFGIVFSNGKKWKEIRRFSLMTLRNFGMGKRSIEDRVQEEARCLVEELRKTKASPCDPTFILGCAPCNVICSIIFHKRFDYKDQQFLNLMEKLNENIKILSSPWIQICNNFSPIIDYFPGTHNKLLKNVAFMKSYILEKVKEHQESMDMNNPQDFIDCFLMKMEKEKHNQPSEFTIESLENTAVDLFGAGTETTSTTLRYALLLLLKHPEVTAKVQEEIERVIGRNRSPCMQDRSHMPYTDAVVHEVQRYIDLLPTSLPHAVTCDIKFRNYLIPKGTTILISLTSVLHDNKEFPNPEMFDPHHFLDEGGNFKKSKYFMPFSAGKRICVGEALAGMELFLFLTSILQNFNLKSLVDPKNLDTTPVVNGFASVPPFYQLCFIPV
row,SMILES,inhibition
1,COc1ccc(-n2c(SCC(=O)Nc3sc4c(c3C#N)CCCC4)nnc2-c2ccc(O)cc2)cc1,33.9%
2,O=C(/C=C/c1cc2c(cc1Br)OCO2)NCc1ccc(Cl)cc1,-6.4%
3,O=C1CN(c2nc(-c3ccccc3)c3cc(Br)ccc3n2)c2ccccc2N1,-6.3%
4,Cc1cc(=O)oc2ccc(OCC(=O)O)cc12,11.6%
5,CCn1c(-c2ccoc2C)n[nH]c1=S,2.9%
6,Cc1c(CCO)c(=O)[nH]n1C(=O)c1c(F)cccc1F,-4.2%
7,Cc1ccc(S(=O)(=O)N2CCN(C(=O)CCC(=O)NC3CCCc4ccccc43)CC2)cc1 (stereo not given),32.1%
8,COc1cccc(-c2cc(C(=O)N/N=C/c3ccc(OC)c(COC(C)=O)c3)c3ccccc3n2)c1,84.3% (active)
9,COc1ccc(C(=O)N2CCc3cc(OC)c(OC)cc3C2c2cccc([N+](=O)[O-])c2)cc1 (stereo not given),64.4% (active)
10,COc1cc(C(=O)N(Cc2ccc(N(C)C)cc2)C2CCS(=O)(=O)C2)cc(OC)c1OC (stereo not given),5.2%
11,O=C(COC(=O)c1ccccc1SCC(=O)NC1CCCCC1)NC1CCCCC1,12.1%
12,Cc1cc(/C=C2/SC(=O)N(CC(=O)OC(C)C)C2=O)c(C)n1C,5.9%
13,O=C(Cn1c(-c2ccc(Cl)cc2)noc1=O)N1CCN(c2ccccc2F)CC1,1.4%
14,CCCCCCNCCn1cnc2c(N)ncnc21,-0.6%
15,C=C(C)Cn1c(N2CCN(CC)CC2)nc2c1c(=O)[nH]c(=O)n2C,-14.5%
16,O=S(=O)(c1cccs1)N1CCN(Cc2ccccc2)CC1,69.5% (active)
17,O=C(CSc1c2c(nc3ccc(Cl)cc13)CCCC2)NCc1ccco1,48.3%
18,N=c1c2c(-c3ccccc3)c(-c3ccccc3)oc2ncn1Cc1ccco1,45.2%
19,CN(C)/C=C1/C(=O)Nc2ccccc21,-12.8%
20,COc1cccc(CN2C(=O)CCC2(C)C(=O)NC2CCCCCC2)c1 (stereo not given),-58.7%
21,Cc1nc2ccccc2c2oc(C(=O)NCC3CCCO3)cc12 (stereo not given),0.9%
22,Cc1cccc(NC(=O)CSC(N)=O)c1C,7.1%
23,Cc1cc(C)c2nc(NC(=O)C3CCCO3)sc2c1 (stereo not given),28.3%
24,Cc1cc(C)n(C(=O)c2ccc(C)c(S(=O)(=O)N3CCOCC3)c2)n1,66.3% (active)
25,Nn1cnnc1N/N=C/c1cc([N+](=O)[O-])c(Cl)cc1Cl,16.5%

row,SMILES,inhibition
1,COc1ccccc1NC(=O)COc1ccc(C(=O)OCC(=O)N(C(C)C)C(C)C)cc1OC,37.6%
2,COCCN1C(=O)c2oc3c(C)cc(C)cc3c(=O)c2C1c1cccc(O)c1 (stereo not given),98.6% (active)
3,COC(=O)C(C(=O)Nc1cccc(C)n1)C1CCCCCC1 (stereo not given),33.3%
4,COc1ccc(NC(=O)ON=C2c3ccccc3-c3ccccc32)cc1,16%
5,c1ccc(Cc2nn3c(Cn4cnc5ccccc54)nnc3s2)cc1,24.4%
6,C=C(C)COc1ccc(-c2n[nH]c(C)c2-c2ccccc2OC)c(O)c1,54.9% (active)
7,COc1ccccc1NC(=S)NC(=O)C(C)C,12.2%
8,S=c1[nH]nc(CSCc2ccc(Cl)cc2Cl)n1-c1ccccc1,76.5% (active)
9,CCC(=O)NC(NCC1CCCO1)C(Cl)(Cl)Cl (stereo not given),15.6%
10,O=S(=O)(O)c1nc2ccccc2n1Cc1ccc(Cl)cc1Cl,74.7% (active)
11,CCOC(=O)Cn1c(=O)oc2cc(S(=O)(=O)N(C)Cc3ccco3)ccc21,28.8%
12,Cc1noc(C)c1S(=O)(=O)N1CCCC(C(=O)Nc2nccs2)C1 (stereo not given),56.5% (active)
13,O=C(NCCCCCCNC(=O)NCc1ccco1)NCc1ccco1,-11.1%
14,COc1ccc(NC(=O)CN(C)S(=O)(=O)c2ccccc2)cc1OC,21.2%
15,CC(=O)NC1=NC(=O)CS1,11.7%
16,COc1ccc(-n2c(SCC(=O)Nc3ccc4c(c3)OCO4)nnc2C(C)N2CCCCC2)cc1 (stereo not given),20.2%
17,CCOC(=O)N1CCC(Nc2c(NCCCN3CCN(CC)CC3)c(=O)c2=O)CC1,-19.9%
18,COc1cc(OC)c(/C=N/NC(=O)c2ccc([N+](=O)[O-])cc2)cc1Br,1.8%
19,Cc1cc(C)n(-c2nc(SCC(=O)N3CCCC3)c3c4c(sc3n2)CCCC4)n1,78.8% (active)
20,O=C(CC1Nc2ccccc2NC1=O)Nc1ccccc1 (stereo not given),6.5%
21,CC1(C)C(=O)C2(CCCCC2)C(=O)OC1c1cccs1 (stereo not given),-9.3%
22,CC(=O)c1sc(NC(=O)c2cccc3ccccc23)nc1C,-22.6%
23,CCc1c(C)nc2ncnn2c1N1CCC(C(=O)NCc2ccc3c(c2)OCO3)CC1,12.9%
24,COc1cc(Cl)c(C)cc1NC(=O)CSc1nnc(-c2cccnc2)n1Cc1ccco1,72.4% (active)
25,CCn1c(SCC(=O)Nc2nc3ccc(OC)cc3s2)nnc1-c1ccoc1C,68.2% (active)

row,SMILES,inhibition
1,CCCC(=O)Nc1ccc2c(c1)nc1n2CCSC1,3.2%
2,CCOC(=O)N1CCC(Nc2c(NCCN3CCN(c4cccc(Cl)c4)CC3)c(=O)c2=O)CC1,0.8%
3,CCOC(=O)c1ccc(NC(=O)CSc2ncccn2)cc1,34.5%
4,CN1CCN(c2ccc(NC(=O)COc3ccc(Cl)cc3Cl)cc2)CC1,-16.8%
5,O=C(CN1CCSCC1)N/N=C/c1ccc(F)cc1F,7.6%
6,CCOC(=O)C1=C(CSc2nnnn2C)N(C)C(=O)NC1c1ccccc1 (stereo not given),-20.4%
7,O=C(O)Cc1ccc(NC(=O)c2cccs2)cc1,-6.9%
8,COc1ccc2c(c1OC)C(=O)c1ccccc1C2=O,21.6%
9,Cc1ccc(C(C(=O)NC2CCCCC2)N(C(=O)c2csnn2)C2CC2)o1 (stereo not given),26.6%
10,Cc1ccc(CCn2c3c(c4ccccc42)CN(C)CC3)cn1,-27.5%
11,O=C(COc1ccccc1)Nc1nonc1NC(=O)COc1ccccc1,52% (active)
12,CCOC(=O)c1[nH]c2ccc(C)cc2c1N=C(C)N(C)C,-7.9%
13,CCOc1ccc(CN(Cc2ccco2)S(=O)(=O)c2ccc(-n3cnnn3)c(OC)c2)cc1,65.1% (active)
14,CCOc1ccc(-c2nnn(CC(=O)N3CCN(c4ccc(OC)cc4)CC3)n2)cc1OCC,1.7%
15,CCOC(=O)c1c(NC(C)=O)sc2c(O)c(Br)ccc12,55% (active)
16,O=C(Nc1ccc(S(=O)(=O)N2CCCC2)cc1Cl)C1=COCCO1,19.8%
17,CN1CCCC(OC(=O)COc2ccc(Br)cc2)C1 (stereo not given),-1.2%
18,O=C(Cc1ccccc1)N/N=C/c1ccc(Cl)cc1Cl,23.1%
19,CCOc1cccc(NC(=O)CC#N)c1,-19.3%
20,Cc1ccsc1/C=C1\SC(N2CCOCC2)=NC1=O,-18%
21,COc1ccc2c(c1)CCc1c(C(=O)N3CCCC3)noc1-2,-6.1%
22,O=C(NCc1ccccc1)C1CCCN(S(=O)(=O)c2cccs2)C1 (stereo not given),81.9% (active)
23,O=C(Cn1cnc2ccccc2c1=O)NCC1COc2ccccc2O1 (stereo not given),61.2% (active)
24,CCOC(=O)c1nc(Nc2ccc(C(=O)OC)cc2)c2ccccc2n1,59.5% (active)
25,O=C(Nn1cc(C(=O)N2CCN(c3ccccc3F)CC2)c2ccccc2c1=O)c1cnccn1,20.7%

row,SMILES,inhibition
1,COc1ccc(Cn2c(=O)sc3ccccc32)cc1OC,29.2%
2,CCOc1cccc(=O)c2c(C)n(CC3CCCO3)c(C)c12 (stereo not given),59.7% (active)
3,Cc1c(NC(=O)CSc2cccc3cccnc23)c(=O)n(-c2ccccc2)n1C,-25.5%
4,Cc1noc(C)c1CSCC(=O)Nc1nc2ccc(Oc3ccccc3)cc2s1,44.1%
5,O=C1CCCc2c1nc(-c1cccc(Cl)c1)n2O,11.3%
6,O=C1OC(NC(=O)c2ccccc2)C(N2CCOCC2)=C1Cl (stereo not given),-6.9%
7,CCOC(=O)/C(=C\c1ccc([N+](=O)[O-])cc1)C(=O)c1cc(C(C)=O)c(Nc2ccccc2)s1,76.2% (active)
8,O=C(CSc1nnc(Cn2cnc3ccccc32)o1)c1ccccc1,32.1%
9,COc1ccc(C(=O)Nc2ccc3c(c2)OCO3)cc1OC,1.7%
10,CCOc1cc(C(=S)N2CCOCC2)ccc1O,-10.2%
11,COCCNS(=O)(=O)c1cc(Br)ccc1OC,-13.7%
12,CC1Cc2ccccc2N1C(=O)CSc1nc2ccccc2o1 (stereo not given),28.2%
13,NC(=O)COc1ccc2c3c(c(=O)oc2c1)CCCCC3,-7.4%
14,CC(=O)C1=C(O)C(=O)N(c2ccc(S(N)(=O)=O)cc2)C1c1ccccc1F (stereo not given),62.8% (active)
15,CC1CN(c2cc(=O)n(Cc3ccc(F)cc3)c(=O)[nH]2)CC(C)O1 (stereo not given),-11%
16,O=C(COC(=O)CCc1c[nH]c(=O)[nH]1)Nc1ccccc1Cl,-6%
17,COc1cccc(N(CC(=O)NCCSc2ccccn2)S(C)(=O)=O)c1,38.4%
18,COCCCn1c(CCC(=O)O)ccc1-c1ccc(F)cc1,39.8%
19,CCOc1ccc(C(=O)NCCCN2CCCC2=O)cc1,12.3%
20,Cc1ccc(C)c2[nH]c(=O)c(CCNC(=O)CC(C)C)cc12,30.9%
21,c1ccc2c(c1)C(=NC1CCCCC1)NC2=NC1CCCCC1,9.4%
22,CCCOc1ccc(Cn2c(O)cc(=O)[nH]c2=O)cc1,-7.9%
23,Cc1ccc(N(C(=O)CC2NC(=O)NC2=O)C2(C(=O)NC3CCCC3)CCCCC2)cc1 (stereo not given),46.4%
24,COCCCNCC(=O)Nc1sc(C)c(C)c1C(=O)OC,39.5%
25,COc1ccc(OC)c(NC(=O)CSc2nc3cccnc3n2C)c1,7.6%
